Results reported in PubChem BioAssay AID488896 (Broad Institute, 2010).
Among all 320,000 compounds or so, about 3,100 (0.97%) were called active. The sample holds actives, similar compounds and a random draw of the others, so the mix is not that of the screen. Unmarked numbers belong to inactive results.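 Rule for the calls: active = mean replicate inhibition of at least 70% and a set share of replicates each scoring 70 or more; inconclusive = meets just one of the two criteria; inactive = fails both criteria.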

What follows are molecules tested against Scavenger receptor class B member 1 (Mus musculus) (UniProt Q61009) (assay: mouse SR-BI DiI-HDL uptake blockers – ldlA[mSR-BI] cells, fluorescence, single point, primary screen (AID 488896;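 note: 0% = median of neutral control wells and 100% = median of positive control wells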)). Conditions: ldlA[mSR-BI] CHO cells, 3 h, at 12.5 µM, hits give high values.
Chain of Scavenger receptor class B member 1 (Mus musculus) (Q61009 whole entry, looked up): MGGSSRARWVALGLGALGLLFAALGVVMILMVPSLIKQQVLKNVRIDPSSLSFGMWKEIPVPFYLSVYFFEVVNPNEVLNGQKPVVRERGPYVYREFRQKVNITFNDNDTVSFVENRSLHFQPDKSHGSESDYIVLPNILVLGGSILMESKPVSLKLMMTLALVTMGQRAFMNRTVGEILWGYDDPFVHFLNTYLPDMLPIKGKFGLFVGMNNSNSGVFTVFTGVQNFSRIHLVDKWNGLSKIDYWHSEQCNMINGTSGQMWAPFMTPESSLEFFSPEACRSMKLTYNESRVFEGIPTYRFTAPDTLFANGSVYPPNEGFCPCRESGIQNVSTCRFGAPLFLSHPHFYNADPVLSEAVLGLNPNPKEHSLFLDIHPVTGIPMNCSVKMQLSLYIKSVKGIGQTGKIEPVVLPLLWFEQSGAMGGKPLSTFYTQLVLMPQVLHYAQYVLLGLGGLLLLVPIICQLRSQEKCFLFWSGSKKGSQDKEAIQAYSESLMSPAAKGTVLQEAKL

SMILES	inhibition
O=C(Cc1ccc(Cl)cc1)c1ccccc1	1.95%
COc1cc(CN2CCC(C(N)=O)CC2)ccc1OCc1ccccc1	-14.9%
CC1(C)C(=O)CCC2(C)C1=CCC1C2C(=O)CC2(C)C1CCC2(O)C(=O)CO (stereo unspecified)	-7.32%
CCOC(=O)/C(C#N)=C/c1ccc(OCC(=O)Nc2ccccc2)c(OC)c1	-11.4%
COC(=O)Cc1nc2c(N)nc(N)nc2[nH]c1=O	-15.9%
CCCCN1C(=O)/C(=C2/C=CC=CN2C)SC1=S	8.97%
CCOc1ccc(NC(=O)CN(C)C(=O)Cc2sc(C)nc2-c2ccc(F)cc2)cc1OCC	73.5% (active)
O=C(Cc1ccc(S(=O)(=O)N2CCOCC2)s1)Nc1ccc(Br)c(C(F)(F)F)c1	-43.4%
COc1cccc(C(=O)Nc2ccc(N3CCN(C(=O)c4ccco4)CC3)cc2)c1	36.3%
O=C(N/N=C/c1ccccc1O)C1CCCC1	4.81%
COc1cc(/C=N/NC(=O)c2ccoc2C)ccc1OCCN1CCCCC1	3.01%
CCOc1ccc(C(=O)Nc2ccc(S(=O)(=O)NCC3CCCO3)cc2)cc1OCC (stereo unspecified)	82.5% (active)
O=C(CSc1nnc(-c2c[nH]c3ccccc23)n1-c1ccc(F)cc1)NCc1ccco1	20.6%
O=c1c2ccccc2ncn1CCc1ccncc1	-5.47%
COC(=O)C1CC2=C(CC(C)(C)CC2=O)N(c2ccccc2)C1=O (stereo unspecified)	-15.5%
COc1ccc(Br)cc1/C=N/NC(=O)c1cccc(S(=O)(=O)N2CCOCC2)c1	81.8% (active)
Cc1nc(Cl)cc(N/N=C/c2ccccc2)n1	15.7%
COc1ccc(C(CNC(=O)c2ccc(S(=O)(=O)Nc3ccccc3C)cc2)N2CCOCC2)cc1 (stereo unspecified)	-2.84%
Cc1ccc(NC(=O)c2ccc(Cl)nc2)cc1S(=O)(=O)N1CCOCC1	74.1% (active)
COc1cc(C(=O)NNC(=O)c2ccc(S(=O)(=O)N3CCCCC3)cc2)cc(OC)c1OC	-0.571%
COc1ccccc1/C=N/Nc1nc(C)c(C(C)=O)s1	24.4%
Cc1nc(N)nc(Cl)c1CCC1OCCO1	-19.5%

SMILES	inhibition
COc1cc(/C=C/CNC[C@H]2O[C@@H](n3cnc(C(N)=O)n3)[C@H](O)[C@@H]2O)ccc1O	-8.12%
COc1cccc(C(=O)NCCS(=O)(=O)NCC2CCCO2)c1 (stereo unspecified)	-26.7%
O=C(Nc1ccc(S(=O)(=O)Nc2nccs2)cc1)c1cccc(S(=O)(=O)N2CCOCC2)c1	-0.76%
CCOc1ccc(Nc2nc(Cl)nc(N3CCN(c4ccc(OC)cc4)CC3)n2)cc1	73.8% (active)
CC(C)(C)c1nnc2sc(SCC(O)=C(C#N)c3nc4ccccc4[nH]3)nn2c1=O	22.5%
COc1cccc(/C=N/Nc2ccc(S(=O)(=O)Nc3ccccc3C(=O)O)cc2[N+](=O)[O-])c1O	-4.5%
CC1CN(Cc2ccco2)C(=S)N(c2ccccc2)C1=O (stereo unspecified)	-33.1%
CCOc1ccc(C(C)=O)cc1COC(=O)CN1C(=O)NC2(CCCC2)C1=O	28.5%
CN(O)C(=S)c1ccccc1	-24.5%
O=c1[nH]c2c(c(=O)n1-c1ccccc1)CCO2	2.86%
COc1ccc(/C=C2/CCCc3ccccc3C2=O)cc1	12.7%
COC(=O)c1cc(Oc2ccc(S(=O)(=O)N3CCOCC3)cc2[N+](=O)[O-])cc(C(=O)OC)c1	70.8% (active)
CCc1ccc(C(=O)C(C)OC(=O)CN2C(=O)NC3(CCCC3)C2=O)cc1 (stereo unspecified)	-13.5%
CCCCN1CC(COCc2ccccc2)OCCS1(=O)=O (stereo unspecified)	-17.3%
CC(=O)OCC1(O)CC23CCC4c5ccoc5CCC4(C)C2CCC1C3 (stereo unspecified)	30.4%
COCCN(C(=O)C(C)N1C(=O)c2ccccc2C1=O)c1c(N)n(CC(C)C)c(=O)[nH]c1=O (stereo unspecified)	-16.4%
COc1cc(/C=N/NC(=O)Cc2ccccc2)cc(OC)c1OC	3.39%
c1ccc(CCc2ccccn2)cc1	-7.77%
COc1ccc(OC)c(Nc2nc(-c3ccc(O)c(O)c3)cs2)c1	108% (active)
O=C(Nc1ccc(-c2csc(Nc3cccc(C(F)(F)F)c3)n2)cc1)c1cccc(C(F)(F)F)c1	109% (active)
CCOC(=O)N1CCN(CC(=O)Nc2ccc(F)cc2)CC1	-2.83%
O=C1CC[C@@H]2CC3(C[C@@H]4CCN1[C@H]24)Nc1cc([N+](=O)[O-])ccc1NC3=NC1CCCCC1 (stereo partly specified)	1.95%

SMILES	inhibition
Cc1ccc(C)c(NS(=O)(=O)c2ccc(OCC(=O)NCc3cccnc3)cc2)c1	-23.5%
O=C(N/N=C/c1sc(N2CCCCC2)nc1-c1cccs1)c1cccnc1	76.7% (active)
O=C(O)C(CCc1ccccn1)c1ccccc1 (stereo unspecified)	11.9%
O=C(O)/C=C\C(=O)Nc1ccc(OCc2ccccc2)cc1	-11.2%
Cc1nc(-c2ccc(Cl)cc2)sc1C(=O)NN	25.2%
CCOc1cc(NC(=S)NCc2ccco2)c(OCC)cc1NC(=O)c1ccco1	43.4%
CN(C)/N=C/c1cc(Cl)cc([N+](=O)[O-])c1O	-14.6%
COc1ccc2nc(NC(=O)[C@@H]3CCCN3C(=O)c3cccs3)sc2c1	14.9%
CC(C)(C)C(=O)Nc1cccc(-c2ccc[nH]2)n1	-5.41%
COc1ccc(/C=N/NC(=O)CNC(=O)c2ccc(S(=O)(=O)N3CCCC3)cc2)c(OC)c1	84.2% (active)
O=[N+]([O-])c1ccc(C=NN=Cc2ccc([N+](=O)[O-])cc2)cc1	27%
CC(C)c1cc(N=O)cc(C(C)C)c1O	-19.1%
COc1ccc(Cl)cc1C=CC=Nc1ccc(S(N)(=O)=O)cc1	-39.7%
Cc1ccc(S(=O)(=O)N2CCN(C(=O)COC(=O)/C=C/c3cccc(Cl)c3)CC2)c(C)c1	-11.6%
C[C@]12CCC(=O)C=C1C=CC1C2CC[C@@]2(C)C1CC[C@@]21CCC(=O)O1 (stereo partly specified)	-3.73%
Cc1ccc(C)c(S(=O)(=O)N(C)c2ccc(OC(=O)C3CCN(C(=O)c4ccc(F)cc4)CC3)cc2)c1	12.3%
CCCCCCC(=O)Nc1nc(C)c(-c2csc(Nc3cccc(OC)c3)n2)s1	87.2% (active)
O=C(Nc1ccc(N2CCOCC2)cc1)c1cccc(S(=O)(=O)N2CCOCC2)c1	65.7%
Cc1ccc(C)c(NC(=O)CN(C)C(=O)COc2ccc3ccccc3c2)c1	2.83%
CC(C=Cc1ccccc1)=NNS(=O)(=O)c1ccc([N+](=O)[O-])cc1	-6.47%
C[C@H](O)[C@@H]1C(=O)N2CCc3ccc(N4CCOCC4)cc3[C@@H]2C[C@@H]1N(C)C(=O)C(C)(C)C	-2.83%
COC(=O)c1c(NC(C)=O)sc(C(=O)Nc2ccccc2OC)c1C	71.5% (active)

SMILES	inhibition
COc1ccc(CC(=O)Nc2nc(-c3ccc(F)c(F)c3)cs2)cc1OC	29.1%
Oc1[nH]c2ccccc2c1N=Nc1c(F)c(F)c(F)c(F)c1F	15.7%
CC1=NN(C(=O)c2ccc(Br)cc2)C(O)(c2ccccc2)C1 (stereo unspecified)	88.2% (active)
COc1ccc2cc(C(=O)NCC3CCCO3)[nH]c2c1 (stereo unspecified)	-25.3%
O=C(NN=Cc1ccccc1O)NN=Cc1ccccc1O	79.8% (active)
C(=N\N1CCN(c2ccccn2)CC1)/C1=C(N2CCOCC2)C(=C/c2ccccc2)/CC1	95.8% (active)
COc1cccc(C(=O)N/N=C(\C)c2cccc(NC(=O)c3ccc(F)cc3)c2)c1OC	61%
Nc1ncnc2c1cnn2C1CC(O)C(CO)O1 (stereo unspecified)	-3.29%
C(=N/Nc1cc(N2CCOCC2)nc(N2CCOCC2)n1)/c1ccccc1	76% (active)
COc1cccc(/C=C2\Sc3ccc(C(=O)NCC4CCCO4)cc3N(C)C2=O)c1 (stereo unspecified)	76.6% (active)
COc1ccc2c(c1)C(c1cccs1)=NNC(c1cccnc1)=N2	-13.8%
COc1ccccc1NC(=O)c1cc(Cl)nc2ccccc12	66.5%
CCOc1cc(NC(=S)NCCCOC)c(OCC)cc1NC(=O)c1ccco1	28.5%
O=C(CCC(=O)N1CCN(S(=O)(=O)c2ccc(Cl)cc2)CC1)NCc1cccc(C(F)(F)F)c1	-6.5%
Cc1ncc(CO)c(/C=N/NC(=O)c2cccc(S(=O)(=O)N3CCCC3)c2)c1O	84.8% (active)
NC(=O)C1CCN(C(=O)c2cc(S(=O)(=O)N3CCN(c4ccccc4)CC3)ccc2Cl)CC1	-3.45%
O=C(N/N=C/c1cccnc1)c1cc2ccccc2cc1O	25.7%
CSc1ncnc2c1ncn2CC(=O)C1CCC2C3CCC4=CC(=O)CCC4(C)C3CCC12C (stereo unspecified)	-12.4%
O=C(O)c1ccc(/C=N/NC(=O)c2ccc(Br)cc2)cc1	-48.4%
COc1ccc2nc(NC(=O)c3ccc(Br)s3)sc2c1	55.7%
